# Yp Topo-I inh = blocks Yersinia pestis topoisomerase I activity. Y. pestis Topo-I cleavage product accumulation, plate reader. 0.064% of 360,000 active. AID 504884. activity, % at 10 µM; in the data active = activity above about 50%, passing the limit was not always enough; inconclusive = no clear call, values can overlap the other calls
# PrP 5UTR inh = inhibition of PrP 5' UTR reporter expression; cell-based PrP 5' UTR mRNA reporter, plate reader; inhibition, % (concentration not given with the values); 0.35% of 340,000 active; AID 488862; in the data active = inhibition above about 52%; also: 0 = median of the neutral control wells
# BJeLR viability = BJeLR cell viability loss | AID 1554 | inhibition, % (no concentration beside the values) | 0.17% of 300,000 active | BJeLR (HRASV12) viability, CellTiter-Glo ATP luminescence, 48 h; in the data active = inhibition above about 50%; inconclusive = no clear call, values can overlap the other calls
# PfHsp40 yeast = rescue of PfHsp40-mediated yeast toxicity | growth rescue, % at 12.5 µM | S. cerevisiae expressing PfHsp40, growth rescue, ATP luminescence | 0.68% of 340,000 active; in the data active = growth rescue above about 28%, passing the limit was not always enough; inconclusive = no clear call, values can overlap the other calls;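 also: yeast W303a lacking pdr1 and pdr3 grown in galactose medium; growth measured after three days at 30 °C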
# PrPC surface inh = cell surface PrPC inhibition, primary TR-FRET screen. P04156. TR-FRET read-out. inhibition, % at 13.8 µM. 0.43% of 370,000 active. AID 720596; in the data active = inhibition above about 24%; also: 0% = median of the test wells and 100% = reference compound wells
# PriA SSB inh = inhibitors of Klebsiella pneumoniae PriA binding to SSB C-terminal tail; 0.6% of 430,000 active; AID 1272365; AlphaScreen SSBct-PriA binding, biotinylated peptide; inhibition, % at 33 µM; in the data active = inhibition mostly above about 37%, no sharp cut-off; inactive = mostly below about 20%;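 also: plate controls were negative control peptide for no effect and reference peptide for full effect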
# An asterisk follows results filed as active; ? = inconclusive; . = not tested or not shown. The list is not random: actives were taken first. Their share in the collection is about 1.7%.
SMILES,Yp Topo-I inh,PrP 5UTR inh,BJeLR viability,PfHsp40 yeast,PrPC surface inh,PriA SSB inh
C=C(C)COc1ccc(-c2[nH]ncc2-c2ccccc2)c(O)c1,3,-19,4,519*,-4,-12
CC(C)Oc1ccc(C(=O)CN2C(=O)c3ccccc3OC(C)C2=O)cc1F (stereo not drawn),.,.,.,.,.,-26
CC(C)N(Cc1ccccc1)C(=O)CN1c2cccc3cccc(c23)S1(=O)=O,-3,-3,.,70*,-7,-16
O=c1[nH]c(=O)n(Cc2ccccc2)c(O)c1C=NNCCO,.,.,.,.,.,3
CCOC(=O)c1c(C)[nH]c(C(=O)N/N=C\c2ccccc2O)c1C,-2,9,37,37*,9,.
CCOc1ccc(-n2c(O)c(/C=N/NC(=O)C3COc4ccccc4O3)c3ccccc3c2=O)cc1 (stereo not drawn),-4,-28,-3,303*,3,.
Cc1cc(C)c(C)c(N=Nc2nc3ccccc3n2C)c1C,-9,-80,11,-1,-10,68*
COc1ccc(S(=O)(=O)N(C)CCCC(=O)O)cc1N(C)S(=O)(=O)c1ccc(C)cc1,.,.,.,.,.,-2
O=C(NCc1ccccc1)c1cccc(COc2cc(Cl)ccc2Cl)c1,-4,-60,13,-1,1,2
O=Cc1cc(OCc2ccccc2)ccc1[B-](F)(F)F,3,1,.,160*,11,3
CN(C)S(=O)(=O)NCC(Cc1cccc(F)c1)N1CCCC1=O (stereo not drawn),.,.,.,.,.,-2
O=[N+]([O-])c1ccc(C2CCCC/C2=N\OCc2cccc(F)c2)c([N+](=O)[O-])c1 (stereo not drawn),0,-13,-5,1,4,.
COc1ccc(Cl)cc1C(=O)Nc1ccc(NC(C)=O)cc1,3,-9,-14,-1,-1,5
O=C1C(F)=CC(COC(c2ccccc2)(c2ccccc2)c2ccccc2)OC1n1cc(F)c(=O)[nH]c1=O (stereo not drawn),36,-15,.,154*,9,-3
Cc1cc(C)nc(-n2nc(C)c(Sc3ccc(F)cc3)c2N)n1,18,-98,1,89*,6,-5
CCC(=O)NNC(=S)NC(=O)c1ccc(C)cc1,4,-46,3,69*,-4,-8
Cc1nc(-c2cccc(NC(=O)c3ccco3)c2)cs1,-2,-33,-8,0,-3,-13
COc1ccccc1OCCn1cc(/C=C(\C#N)C(=O)NCc2ccco2)c2ccccc21,13,-4,0,-1,-3,1
CC(C)N1CCc2c(sc(NC(=O)c3ccc(C(=O)c4ccccc4)cc3)c2C(N)=O)C1,-5,-7,13,1,-18,81*
Cn1c(=O)oc2ccc(S(=O)(=O)NC3CCN(c4ccc(C(F)(F)F)cn4)C3)cc21 (stereo not drawn),.,.,.,.,.,10
CC(C)(C)c1ccc(OCC(=O)Nc2ccc3c(c2)CN(C(=O)c2cccs2)CC3)cc1,.,.,.,.,.,-12
O=[N+]([O-])c1ccc(OS(=O)(=O)Cc2ccccc2)cc1,-8,-21,-1,1,-7,-14
Cc1ccc2c(c1)C(=O)N1[C@H]3c4ccccc4OC[C@@H]3[C@H](c3ccccc3)[C@]1(C)C(=O)N2,10,-73,.,128*,.,17
Cc1nn(-c2ccccc2)c(Cl)c1CN(C(=O)CCl)c1ccc(Cl)cc1,39,-20,133*,1,-72,7
FC(F)(F)c1nc2ccccc2nc1NN=Cc1ccccc1,.,.,.,.,.,60*
SMILES,Yp Topo-I inh,PrP 5UTR inh,BJeLR viability,PfHsp40 yeast,PrPC surface inh,PriA SSB inh
O=C(O)c1cc(=O)n(-c2ccccc2)[nH]1,.,.,.,.,.,1
CCOc1ccc(CC(=O)N2CCN(c3ccc(N4CCOCC4)nn3)CC2)cc1OCC,7,-9,-1,0,-1,54*
CC[C@@H](C(=O)[C@@H](C)[C@@H](O)[C@H](C)[C@@H]1O[C@@H]([C@@H](CC)C(=O)O)CC[C@@H]1C)[C@H]1O[C@]2(C=C[C@@H](O)[C@]3(CC[C@@](C)([C@H]4CC[C@](O)(CC)[C@H](C)O4)O3)O2)[C@H](C)C[C@@H]1C,16,0,.,220*,70*,1
CSc1cccc2sc(NC(=O)C3CCCN3S(C)(=O)=O)nc12 (stereo not drawn),.,.,.,.,.,-2
Cc1ccccc1NC(=S)NN=Cc1ccc(O)cc1O,.,.,.,.,.,50*
Nc1nc(Cc2ccsc2)cs1,.,.,.,.,.,-6
CCC(C)C(=O)OC1CCC=C2C=CC(C)C(CCC3CC(O)CC(=O)O3)C21 (stereo not drawn),3,-19,.,-1,-5,-3
Cn1cnc(S(=O)(=O)NCC2CCN(C(=O)c3ccccc3F)CC2)c1,.,.,.,.,.,-23
O=C(c1ccccc1)N1CCCc2ccc(NS(=O)(=O)Cc3ccc(Cl)cc3)cc21,.,.,.,.,.,6
O=C(NCc1ccccc1)c1ccc2nccnc2c1,-4,-21,5,31*,-20,-10
Cc1ccc(S(=O)(=O)N(C)c2ccc(C(=O)NCc3cccnc3)cc2)cc1,7,-5,6,2,-4,39*
CCSc1nnc(-c2ccc([N+](=O)[O-])cc2)n1CC(Br)CBr (stereo not drawn),.,.,.,.,.,12
O=C(c1cc2cc(F)ccc2s1)N1CCC(n2cc(-c3ccccc3)nn2)C1 (stereo not drawn),.,.,.,.,.,9
Cc1c(C(=O)N2CCN(Cc3ccc4c(c3)OCO4)CC2)cccc1[N+](=O)[O-],-4,-13,2,1,4,-5
Cc1cc(C(=O)Nc2sccc2C#N)nn1C,.,.,.,.,.,-2
Cc1cc(Cl)c(S(=O)(=O)NC(C(=O)O)C(C)C)cc1OCC(=O)NC1CCCCC1 (stereo not drawn),4,-12,-1,2,5,0
COc1ccc(N=Nc2cc(C)c(O)c(CN3CCCCC3)c2)cc1,-5,-23,-9,1,-3,54*
CCOC(=O)c1ccn[nH]1,.,.,.,.,.,-9
COCCn1c(SCC(=O)N2CC(=O)Nc3ccccc32)nc2ccccc2c1=O,-7,-15,-1,0,-3,1
CC(C)=CCc1c(O)cc(O)c2c1OC(c1ccc(O)cc1)CC2=O (stereo not drawn),-9,-34,-5,262*,5,2
Fc1ccc(-[n+]2nc(Nc3ccccc3)sc2-c2c(Cl)cccc2Cl)cc1,-1,-24,10,0,2,46*
COc1ccc(N=N/C(=C\O)C(=O)c2cccs2)cc1,21,-17,5,478*,5,.
O=C(c1ccccc1Br)N1CC(n2cc(-c3ccccc3)nn2)C1,.,.,.,.,.,-1
CC[C@H](C)/C=C(C)/C=C/C1=CC2=C(Cl)C(=O)[C@@](C)(OC(C)=O)C(=O)C2=CO1,-3,-13,7,23,.,.
C=CCNc1nc(N)c(C(=O)Nc2cc(C)on2)s1,-7,-84,-3,0,-7,-2
SMILES,Yp Topo-I inh,PrP 5UTR inh,BJeLR viability,PfHsp40 yeast,PrPC surface inh,PriA SSB inh
Cc1cc(=O)[nH]c(-n2nc(C)cc2C)n1,-4,0,4,-1,-3,-11
CC(=O)N1CCc2c(sc(NC(=O)Cc3ccccc3)c2C(N)=O)C1,-2,-11,8,-1,4,115*
Cc1ccc(C(=O)CSc2nc(C(C)C)nc3ccccc23)cc1,20,-15,14,-2,8,-19
O=C(O)/C(=C\c1ccc(F)cc1)c1ccc(-c2ccccc2)cc1,-7,-15,2,512*,8,-8
O=C(NC1CCCCC1)N(Cc1nc2ccccc2c(=O)[nH]1)C1CCCCC1,5,-1,-1,0,4,-1
CC(=O)NC(CC(=O)NNC(=O)c1cc2ccccc2cc1O)c1ccccc1 (stereo not drawn),4,-10,-1,78*,-10,-6
CN(C)CCCN(C(=O)c1cc(-c2cccs2)nc2ccccc12)c1nc2ccc(F)cc2s1,3,-9,0,2,-15,41*
O=C(Nc1ccc(Nc2ccc(-n3cccn3)nn2)cc1)Nc1cccc(F)c1,.,.,.,.,.,36*
COc1cc2ccccc2cc1C(=O)N(CCN(C)C)c1nc2ccc(Br)cc2s1,3,-3,-1,0,-3,49*
Cc1ccccc1CS(=O)(=O)c1ncc(Cl)c(C(=O)Nc2ccc(F)cc2)n1,5,15,27,-1,8,-6
O=C(c1cccnc1)N1CCC(CNS(=O)(=O)c2cccnc2)CC1,.,.,.,.,.,-1
Cc1ccc(S(=O)(=O)c2nc(-c3ccccc3)oc2Sc2nc3ccccc3s2)cc1,.,.,.,.,.,-6

# Screens from PubChem.
